Source: PubChem BioAssay
FEN1 inh: blocks human flap endonuclease 1. P39748. Recombinant FEN1 flap cleavage, fluorescence, 15 min. Potency, µM (doses to about 114 µM), hits mostly inhibitors. 0.35% of 390,000 active; further: nearly all actives have a fitted effect of over 65% in size
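Read-out was taken twice, immediately and after 15 min, following addition of 50 nM substrate to 10 nM FEN1 that had sat with test compound for 15 min at room temperature. Curves came from a four-parameter Hill model.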
Pol beta inh: inhibitors of human DNA polymerase beta. Pol beta primer extension/strand displacement, fluorescence kinetic. AID 485314. 1.3% of 340,000 active. Potency, µM (highest dose often 114 µM), usual class: inhibitors. P06746
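Curves were derived by four-parameter Hill fits of normalized qHTS data. The kinetic fluorescent primer-extension read was taken at 0 and 10 min after 50 nM substrate, following a 15 min room-temperature preincubation of 10 nM enzyme with compounds.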
Pol kappa inh: inhibitors of human DNA polymerase kappa. purified Pol kappa, fluorescent DNA synthesis assay, 10 min. 0.53% of 400,000 active. Potency, µM (top dose mostly 107 µM), most hits filed as inhibitors
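Fluorescent qHTS in 1536-well format: enzyme (10 nM) and compound sat 15 min at room temperature before 50 nM substrate (final) was added. Signal taken at 0 and 10 min; no-enzyme buffer wells were negative controls.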
POLI inh: inhibitors of human DNA polymerase iota | Q9UNA4 | Pol iota fluorescent replication assay, 10 min | Potency, µM (top dose mostly 115 µM), most hits filed as inhibitors | 1% of 390,000 active | AID 588590
Target sequence (Q9UNA4 whole entry, looked up): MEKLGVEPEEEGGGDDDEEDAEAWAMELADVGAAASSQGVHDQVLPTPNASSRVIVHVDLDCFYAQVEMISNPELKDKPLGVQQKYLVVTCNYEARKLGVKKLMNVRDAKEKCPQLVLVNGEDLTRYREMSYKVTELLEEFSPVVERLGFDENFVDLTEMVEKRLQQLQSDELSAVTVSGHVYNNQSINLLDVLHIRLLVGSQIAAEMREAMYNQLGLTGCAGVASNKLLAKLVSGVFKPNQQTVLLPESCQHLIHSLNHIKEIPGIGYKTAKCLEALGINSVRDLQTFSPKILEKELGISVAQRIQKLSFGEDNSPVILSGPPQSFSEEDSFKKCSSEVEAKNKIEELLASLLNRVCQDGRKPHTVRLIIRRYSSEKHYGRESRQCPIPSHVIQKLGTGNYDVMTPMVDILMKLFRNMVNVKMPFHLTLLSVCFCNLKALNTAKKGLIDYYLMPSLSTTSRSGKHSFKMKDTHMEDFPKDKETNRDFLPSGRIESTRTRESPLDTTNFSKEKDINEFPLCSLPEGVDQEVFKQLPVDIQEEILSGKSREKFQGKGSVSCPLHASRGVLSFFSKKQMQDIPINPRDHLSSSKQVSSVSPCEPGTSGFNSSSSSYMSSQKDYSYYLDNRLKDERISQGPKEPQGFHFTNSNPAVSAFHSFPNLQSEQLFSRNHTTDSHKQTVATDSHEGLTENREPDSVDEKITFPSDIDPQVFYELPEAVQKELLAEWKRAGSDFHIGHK
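Pol iota at 10 nM preincubated 15 min with compounds at room temperature; reaction started with fluorescent substrate, 50 nM final. Fluorescence read kinetically at 0 and 10 min; buffer-only wells as negative control.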
Pol eta inh: DNA polymerase eta (human) inhibition; recombinant Pol eta, fluorescent DNA replication assay; Potency, µM (highest dose often 114 µM), most hits filed as inhibitors; Q9Y253; 1.2% of 390,000 active; AID 588591
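Pol eta at 10 nM preincubated with compounds 15 min at room temperature; reaction started with fluorescent substrate (50 nM final) and read kinetically at 0 and 10 min.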
WRN helicase inh: blocks human WRN helicase; Q14191; WRN helicase unwinding, fluorescent forked duplex, kinetic; Potency, µM (highest dose often 114 µM), most hits filed as inhibitors; 0.46% of 360,000 active; AID 651768; further: nearly all actives have a fitted effect of over 55% in size
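Enzyme (20 nM final) and test compound sit together 15 min at room temperature before substrate addition. Substrate is a single-forked duplex oligonucleotide (100 nM) labelled with fluorophore and quencher, with 2 mM ATP; helicase unwinding raises red fluorescence, read kinetically.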
Hits are given with their value; – = inactive; ? = inconclusive; · = no result shown; [ ] = dose if it differs, or a comment. An excerpt weighted towards active compounds, which were near 2.4% of everything screened. The call rests on the fitted dose curve; in most records, active means well fitted curve in the direction sought with a large enough effect; inconclusive means small, poorly fitted or top-dose-only effect, or another doubt; inactive means no such curve, though single readings can be large; an effect the other way counts as inactive or inconclusive.

SMILES	FEN1 inh	Pol beta inh	Pol kappa inh	POLI inh	Pol eta inh	WRN helicase inh
Cc1ccc2oc(-c3cc(NC(=O)Cc4ccccc4)ccc3Cl)nc2c1	–	–	–	–	–	·
Cc1ccc(NC(=O)c2ccc3c(c2)NC(=O)c2ccccc2S3)cc1	–	–	–	–	–	·
O=C1C(=Cc2cn(-c3ccccc3)nc2-c2ccc(OCc3ccccc3F)cc2)SC(=S)N1CCS(=O)(=O)O	·	·	·	·	·	32µM
Cc1ccc(N2CC(C(=O)Nc3ccc(S(=O)(=O)NCC4CCCO4)cc3)CC2=O)cc1 (configuration not stated)	–	56µM	–	?	–	–
COc1ccc2[nH]c(=O)c(CN(Cc3ccco3)C(c3nnnn3Cc3ccccc3)C(C)C)cc2c1 (configuration not stated)	–	–	–	?	–	–
O=C(CC1c2ccccc2Oc2ccccc21)Nc1ccccc1F	–	–	–	89.1µM	–	–
CCc1ccccc1NC(=O)CCS(=O)(=O)c1ccc(OC)cc1	–	35µM	–	–	?	–
COC(=O)CC1=NN(c2ccccc2)C(=O)/C1=C\c1ccc(OC)cc1	–	–	–	–	–	50µM
CCCCNC1=CC(=O)C(NCCCC)=CC1=O	–	·	–	31.6µM	–	–
O=C1CC(c2ccco2)CC(O)=C1C=Nc1ccccc1-c1ccccc1 (configuration not stated)	–	–	–	?	–	–
COc1cccc(/C=N/Nc2ccc([N+](=O)[O-])cc2)c1O	–	45µM	–	–	–	–
CCOc1ccccc1N1CCN(CC(=O)N(C2CCCC2)C2CCS(=O)(=O)C2)CC1 (configuration not stated)	–	·	–	–	–	–
CCc1ccc(NC(=O)N(CCN2CCOCC2)Cc2ccc3c(c2)CCCN3CC)cc1	–	–	–	–	–	–
COc1cc(/C=N/NC(=O)c2ccncc2)ccc1OCCN1CCCCC1	–	?	?	?	–	–
C1=C/C(=C2/C=Cc3ccccc32)c2ccccc2N1	–	·	–	–	·	·
O=C1/C(=C\c2ccccc2)SC(=S)N1CCC(=O)N1CCCCC1CCO (configuration not stated)	–	–	–	–	–	–
COc1cc(/C=C2/C(=N)N3C(=NC2=O)SN=C3S(C)(=O)=O)ccc1OC(=O)c1ccco1	?	–	–	?	50µM	–[11.6 µM]
CCOc1ccc(NC(=O)CN(C)Cc2cc(=O)n3c(-c4ccccc4)csc3n2)cc1OCC	–	25.1µM	–	?	–	–
COc1ccc(S(=O)(=O)Nc2cccc3cccnc23)c([N+](=O)[O-])c1	–	·	–	–	·	·
COCCNc1nc(-c2cccc(NS(C)(=O)=O)c2)nc2ccccc12	·	·	25.1µM	·	·	·
COc1cc2c(cc1OC)C(COc1ccc3c(C)cc(=O)oc3c1)N(C(=O)c1ccccc1C)CC2 (configuration not stated)	–	–	–	–	–	·
COc1ccc(CC(=O)N2CCCc3ccccc32)cc1OC	–	–	–	89µM	–	–
O=C(Nc1nc2n(n1)C(c1ccc(F)cc1)C=C(c1ccc(Cl)cc1)N2)c1ccc([N+](=O)[O-])cc1 (configuration not stated)	–	–	–	–	–	·
COc1cc(/C=C2\SC(=Nc3ccccc3)N(Cc3ccco3)C2=O)ccc1OC(C)C(=O)O (configuration not stated)	–	–	–	–	–	–
C(=C1c2ccccc2Oc2ccccc21)c1ccccc1	–	·	–	–	·	·
SMILES	FEN1 inh	Pol beta inh	Pol kappa inh	POLI inh	Pol eta inh	WRN helicase inh
COc1ccc(-n2ncc(C(=O)NCc3ccc4c(c3)OCO4)c2C2CCN(C(=O)OC(C)(C)C)CC2)cc1	–	–	–	–	–	·
c1coc(-c2ccc3nncn3c2)c1	·	·	·	·	·	18µM
O=S(=O)(O)c1cccc2cccc(Nc3ccccc3)c12	?	·	?	28µM	20µM	–[11.6 µM]
COc1cc2nc(N3CCN(c4cc(C)ccc4C)CC3)nc(N)c2cc1OC	–	?	–	?	–	–
Cc1cc2oc(C(=O)Nc3ccc(S(=O)(=O)Nc4onc(C)c4C)cc3)cc(=O)c2cc1C	?	–	–	?	79µM	·
O=c1oc2ccccc2c2c1C1O[C@](c3ccsc3)(Cc3c1ccc1ccccc31)O2	·	12.6µM	·	·	·	·
O=C(CSCc1ccc(Cl)cc1)N/N=C/c1ccc(OCC(=O)Nc2ccccc2)cc1	–	79.4µM	–	?	–	–
Cc1cc(C)c2oc(-c3ccc(C)c(NC(=S)NC(=O)/C=C/c4ccco4)c3)nc2c1	–	20µM	–	–	?	–
Cc1ccc(-c2csc3nc(SCC(=O)Nc4ccc(Cl)c(C(=O)O)c4)[nH]c(=O)c23)cc1	–	?	–	?	40µM	?
Cc1ccc(-c2ccc(=O)n(CC(=O)N3CCN(c4cccc(C)c4)C(C)C3)n2)cc1 (configuration not stated)	–	–	–	79.4µM	–	–
O=C(O)CN1C(=O)/C(=C\c2cccc(OCc3ccccc3F)c2)SC1=S	–	–	–	?	?	–
Cn1c2ccccc2c(=O)c2cc(C#CC3=CCCCC3)ccc21	–	·	?	4µM	45µM	–
NC(N)=N/N=C/c1ccc(OCc2ccccc2)c(OCc2ccccc2)c1	?	79.4µM	–	–	–	–
CC(=O)Nc1ccc(/C(C)=N\NC(=O)c2ccc(-c3ccccc3)cc2)cc1	·	40µM	·	·	·	·
CCOC(=O)c1ccccc1NC(=O)Cn1c(=O)n(Cc2ccc(C(=O)NCc3ccc4c(c3)OCO4)cc2)c(=O)c2ccccc21	–	–	–	–	–	·
Cc1sc2nc(SCC(=O)Nc3ccc(Cl)c(C(=O)O)c3)[nH]c(=O)c2c1C	–	·	–	–	–	–
COc1ccc2c(c1)c(=O)oc1cc3oc(C)c(C)c3cc12	·	25µM	·	·	·	·
CCCc1cc(C(=O)N2CCN(C(c3ccccc3)c3ccccc3)CC2)no1	–	–	89µM	?	?	–
O=C(CN(CCc1c[nH]c2ccccc12)S(=O)(=O)c1ccccc1)N1CCCCCC1	–	·	–	–	·	·
Cc1ccc(/C=C2/Sc3ccccc3N(CC(=O)NCC3CCCO3)C2=O)cc1 (configuration not stated)	–	–	–	–	–	–
